The full list was thinned out, with hits kept by preference.
CD40 NFkB inh = inhibitors of CD40-induced NF-kB signaling, primary screen, BL2 cells, luciferase reporter, single point; CD40L-induced, 4 h; inhibition, % at 10 µM; 0.94% of 83,000 active;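 active = mean inhibition of at least 50% with a set share of replicates also reaching that level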;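 note: 0% = neutral control wells and 100% = IKK inhibitor VII at 50 µM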
* hit, by the source's call; [ ] = another dose, or the depositor's remark.

Results for COc1ccc(S(=O)(=O)N(C)C[C@H]2OCCCC[C@@H](C)Oc3ccc(NC(=O)Nc4ccc(F)cc4)cc3C(=O)N([C@H](C)CO)C[C@@H]2C)cc1 ?
CD40 NFkB inh: 1

What do the screens show for `NC1=NN=C(c2ccc3c(c2)OCCO3)CS1`?
CD40 NFkB inh: 52*

How did O=C(NC1=NCCS1)c1cc2ccccc2o1 do in these assays?
CD40 NFkB inh: 63*

Results for CCOC(=O)c1nn(-c2ccc(F)cc2)c(=O)cc1OCC(=O)Nc1cccc(C)c1 ?
CD40 NFkB inh: 12

How did CN1c2ccc(-c3ccc(C#N)cc3)cc2[C@@H]2[C@@H](CCN2S(=O)(=O)c2ccc(F)cc2)[C@@H]1CO do in these assays?
CD40 NFkB inh: 28[25 µM]

How did Cc1ccc(C=C2C=C(c3ccccc3)OC2=O)cc1 do in these assays?
CD40 NFkB inh: -33

Results for CC(C)NC(=O)Nc1ccc2c(c1)CC(=O)N(C)C[C@H](C)[C@H](CN(C)C(=O)OC(C)(C)C)O2 ?
CD40 NFkB inh: -3

What do the screens show for `CCCC#Cc1cnc2c(c1)C(=O)N([C@@H](C)CO)C[C@@H](C)[C@@H](CN(C)C(=O)Nc1cc(F)ccc1F)O2`?
CD40 NFkB inh: -12[25 µM]

Results for Nc1ccc2nc(N3CCOCC3)sc2c1 ?
CD40 NFkB inh: -45

How did Cc1c(C(=O)NCCc2ccccc2)oc2ccc(S(=O)(=O)N3CCOCC3)cc12 do in these assays?
CD40 NFkB inh: -16

What do the screens show for `CC(=NNc1ccc2ccccc2n1)c1ccccc1O`?
CD40 NFkB inh: 96*

Results for CCOc1ccc(/C=C/C(=O)N(CC)CC(=O)Nc2c(F)cccc2F)cc1OC ?
CD40 NFkB inh: 5

How did O=C(O)c1cccc2cccnc12 do in these assays?
CD40 NFkB inh: 4

What do the screens show for `NS(=O)(=O)c1ccc(N/N=C/c2ccccn2)c([N+](=O)[O-])c1`?
CD40 NFkB inh: 2

What do the screens show for `C[C@@H]1CN([C@@H](C)CO)C(=O)c2ccccc2-c2ccccc2CO[C@@H]1CN(C)C(=O)[C@H](C)c1ccccc1`?
CD40 NFkB inh: -7

How did CN1C(=O)c2cc(NC(=O)c3cccc(F)c3)ccc2OC[C@H]2O[C@@H](CC(=O)NCc3ccccc3Cl)CC[C@H]21 do in these assays?
CD40 NFkB inh: 16[25 µM]

Results for Cc1ccc(N2C(=O)c3cccc4c([N+](=O)[O-])ccc(c34)C2=O)c2cccnc12 ?
CD40 NFkB inh: 2

How did C[C@H]1C[C@H]2[C@@H]3CCC4=CC(=O)C=C[C@]4(C)[C@@]3(Cl)[C@@H](O)C[C@]2(C)[C@@]1(O)C(=O)CO do in these assays?
CD40 NFkB inh: 29

What do the screens show for `CCNC(=O)[C@@H]1[C@@H](CO)[C@@H]2Cn3c(ccc(-c4ccc(F)cc4)c3=O)[C@@H]2N1Cc1cc(F)ccc1F`?
CD40 NFkB inh: -3[25 µM]

How did c1cncc(-c2nc(-c3ccc4c(c3)OCCO4)cs2)c1 do in these assays?
CD40 NFkB inh: -59

How did COc1ccc(-c2cccc(NC(=O)c3ccco3)c2)nn1 do in these assays?
CD40 NFkB inh: -10

Results for CN(C)C(=O)[C@H]1[C@H](CO)[C@H]2Cn3c(ccc(-c4ccncc4)c3=O)[C@@H]1N2CC1CC1 ?
CD40 NFkB inh: 3[25 µM]

How did C[C@@H]1CN([C@@H](C)CO)C(=O)Cc2cc(NC(=O)Cc3cn(C)c4ccccc34)ccc2O[C@H]1CN(C)Cc1ccc(C(F)(F)F)cc1 do in these assays?
CD40 NFkB inh: 66*[25 µM]

Results for CCS(=O)(=O)Nc1ccc2c(c1)C(=O)N(C)C[C@H](OC)[C@@H](C)CN(CC1CCCC1)[C@@H](C)CO2 ?
CD40 NFkB inh: 6

What do the screens show for `O=C(N/N=C/C1CCCCC1)c1ccccn1`?
CD40 NFkB inh: -42

What do the screens show for `CO[C@H](CN(C)S(=O)(=O)c1ccc(C)cc1)[C@@H](C)CN([C@@H](C)CO)S(=O)(=O)c1cccc(Cl)c1`?
CD40 NFkB inh: 18[25 µM]

How did Brc1cn2ccnc2c(N2CCOCC2)n1 do in these assays?
CD40 NFkB inh: -5

How did Fc1ccc(CN2[C@@H]3CN(CC(F)(F)F)C[C@H]2C3c2ccc(Br)cc2)cc1 (some centres undefined) do in these assays?
CD40 NFkB inh: 7

What do the screens show for `Oc1ccc2ccccc2c1CNc1ccccc1`?
CD40 NFkB inh: -4

What do the screens show for `CC(=O)OCC=C1CCC2C3CCC4=CC(=O)CCC4(C)C3C(O)CC12C` (centres undefined)?
CD40 NFkB inh: 7

How did Cc1c(C(=O)OCCOc2ccccc2)[nH]c2c1C(=O)CCC2 do in these assays?
CD40 NFkB inh: 66*

Results for CN1C(=O)c2cc(NC(=O)C3CCCC3)ccc2OC[C@@H]2O[C@H](CC(=O)NCc3ccccc3F)CC[C@H]21 ?
CD40 NFkB inh: 1

Results for O=C(NCCNc1ccnc2cc(Cl)ccc12)c1ccccc1F ?
CD40 NFkB inh: 37*

Results for S=C(CSc1ccccc1)Nc1cccc2ccccc12 ?
CD40 NFkB inh: -24

How did CC(C)COC(=O)N(C)C[C@H]1OCc2ccccc2-c2ccccc2C(=O)N([C@H](C)CO)C[C@@H]1C do in these assays?
CD40 NFkB inh: -10[25 µM]

How did CCS(=O)(=O)N1[C@H](CO)[C@@H](c2ccc(C#Cc3ccccc3F)cc2)[C@@H]1C#N do in these assays?
CD40 NFkB inh: 65*[25 µM]

What do the screens show for `CC=Cc1ccc2n(c1=O)C[C@H]1[C@H](CO)[C@@H](C(=O)NCC3CC3)N(Cc3ccccc3)[C@@H]21` (mixture of isomers)?
CD40 NFkB inh: -4[25 µM]

What do the screens show for `COC(=O)c1ccccc1NC(=O)C(CCS(C)(=O)=O)NC(C)=O` (centres undefined)?
CD40 NFkB inh: 7

Results for CS(=O)(=O)N1CCCCN2[C@H](CO)[C@H](c3ccc(Br)cc3)[C@@H]2C1 ?
CD40 NFkB inh: 5[25 µM]

How did Cc1noc(C)c1NC(=O)N1C[C@@H](O)COC[C@@H]2O[C@@H](CC(=O)N3CCc4ccccc4C3)CC[C@H]21 do in these assays?
CD40 NFkB inh: -8[25 µM]

What do the screens show for `CN1CCN(c2ccccc2NC(=O)c2ccc(-c3cccc([N+](=O)[O-])c3)o2)CC1`?
CD40 NFkB inh: -11

What do the screens show for `Cc1csc(NC(=O)c2ccc(N3CCCC3=O)cc2)n1`?
CD40 NFkB inh: 92*

Results for Cc1nc2nc(C)n(CCN3CCOCC3)c(=O)c2c(-c2cccc([N+](=O)[O-])c2)c1C(=O)CCCCCCCCCCN1CCC(c2ccccc2)(c2ccccc2)CC1 ?
CD40 NFkB inh: 115*

How did Cc1nc2ccccc2c(=O)n1CCN1CCOCC1 do in these assays?
CD40 NFkB inh: -4

What do the screens show for `COc1cc(/C=N/n2cnnc2)ccc1OC(=O)c1cccnc1`?
CD40 NFkB inh: 19

What do the screens show for `COC(=O)c1nn(-c2ccc(-c3ccccc3)cc2)cc1O`?
CD40 NFkB inh: 70*

Results for C[C@H](CO)N1C[C@H](C)[C@H](CN(C)Cc2ccccc2)Oc2ccc(NC(=O)c3ccncc3)cc2C1=O ?
CD40 NFkB inh: -3

Results for C/C=C/c1ccccc1[C@H]1[C@H](C#N)N(c2nc(CC)cs2)[C@H]1CO ?
CD40 NFkB inh: 14[25 µM]

How did Cc1cc(NC(c2cccnc2)c2ccc3cccnc3c2O)no1 (centres undefined) do in these assays?
CD40 NFkB inh: -52

What do the screens show for `COc1ccc2c3c(n(C)c2c1)[C@@H](CO)N(C(=O)c1ccccn1)CC31CN(C(=O)Cc2ccccc2)C1`?
CD40 NFkB inh: -24[25 µM]

How did CO[C@H]1CN(C)C(=O)c2ccc(NC(C)=O)cc2OC[C@@H](C)N(C(=O)c2cnccn2)C[C@@H]1C do in these assays?
CD40 NFkB inh: 2[25 µM]
